Active and inactive are the calls of the source. How the source made its calls: active means hit-call score of the fitted dose curve at least 0.9, where 1 is the maximum; inactive means score below 0.9.
Columns and labels:
Conditions in all cases: mRNA level, 48 h; actives raise or lower the signal
[1] = read-out: Cytochrome P450 7A1 (Homo sapiens) (UniProt P22680); experiment: LTEA_HepaRG_CYP7A1: Life Technologies and Expression Analysis (LTEA) Assay for Cytochrome P450 7A1 (CYP7A1) using HepaRG (AID 2283496)
How it was run: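 Gene expression endpoint in human HepaRG liver cells treated for 48 h with test chemicals (up to 100 uM, 0.5% DMSO). Values come from bidirectional concentration-response fitting versus DMSO.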

[2] = read-out: Glutathione S-Transferase (GSTA2), GSTA2 (gene 2939); experiment: LTEA_HepaRG_GSTA2: Life Technologies and Expression Analysis (LTEA) Assay for Glutathione S-Transferase (GSTA2) using HepaRG (AID 2283497)
How it was run: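 Differentiated human HepaRG cells were exposed in duplicate for 48 h in serum-free induction medium, 8 points from 100 uM top in half-log steps, 0.5% DMSO. GSTA2 mRNA was measured by TaqMan qRT-PCR, normalized to ACTB, GAPDH and POLR2A; bidirectional fit versus DMSO.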

[3] = read-out: Glutamate-cysteine ligase catalytic (GCLC), GCLC (gene 2729); experiment: LTEA_HepaRG_GCLC: Life Technologies and Expression Analysis (LTEA) Assay for Glutamate-cysteine ligase catalytic (GCLC) using HepaRG (AID 2283498)
How it was run: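 Differentiated HepaRG cells exposed 48 h in serum-free induction medium, eight-point half-log series topping at 100 uM in 0.5% DMSO, duplicates. GCLC mRNA by qRT-PCR normalized to ACTB, GAPDH and POLR2A, fitted bidirectionally versus DMSO.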

[4] = read-out: growth arrest and DNA damage 45 (GADD45G), GADD45G (gene 10912); experiment: LTEA_HepaRG_GADD45G: Life Technologies and Expression Analysis (LTEA) Assay for growth arrest and DNA damage 45 (GADD45G) using HepaRG (AID 2283499)
How it was run: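 GADD45G transcript level by qRT-PCR (housekeeping-normalized: ACTB, GAPDH, POLR2A) after 48 h chemical treatment of a single HepaRG lot in serum-free induction medium; eight-point half-log series up to 100 uM in 0.5% DMSO, duplicates, up- or down-regulation scored.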

[5] = read-out: Glutathione S-transferase M3 (GSTM3), GSTM3 (gene 2947); experiment: LTEA_HepaRG_GSTM3: Life Technologies and Expression Analysis (LTEA) Assay for Glutathione S-transferase M3 (GSTM3) using HepaRG (AID 2283501)
How it was run: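 GSTM3 transcript levels came from Fluidigm TaqMan qRT-PCR normalized to three housekeeping genes, fitted in both directions against DMSO. HepaRG cultures received chemicals for 48 h in serum-free induction medium (0.5% DMSO), 8 half-log concentrations up to 100 uM, duplicate.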

[6] = read-out: Heat shock 70 kDa protein 1 (HSPA1A), gene 3303; experiment: LTEA_HepaRG_HSPA1A: Life Technologies and Expression Analysis (LTEA) Assay for Heat shock 70 kDa protein 1 (HSPA1A) using HepaRG (AID 2283502)
How it was run: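 HSPA1A induction in human HepaRG liver cells is measured after 48 h of chemical treatment (100 uM maximum, 0.5% DMSO vehicle). Expression comes from qRT-PCR normalized to endogenous controls.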

[7] = read-out: Hypoxia-inducible factor 1-alpha (Homo sapiens) (UniProt Q16665); experiment: LTEA_HepaRG_HIF1A: Life Technologies and Expression Analysis (LTEA) Assay for Hypoxia-inducible factor 1 (HIF1A) Trancription factor using HepaRG (AID 2283503)
How it was run: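 HepaRG, 48 h exposure, 8-pt half-log series from 100 uM, 0.5% DMSO vehicle, duplicates. Readout: HIF1A transcript by qRT-PCR (Fluidigm array), housekeeping-normalised. Bidirectional curve fit vs DMSO baseline.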

HGF (gene 3082) = experiment: LTEA_HepaRG_HGF: Life Technologies and Expression Analysis (LTEA) Assay for Hepatocyte Growth Facto (HGF) using HepaRG (AID 2283505)
How it was run: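 HGF transcript was quantified by TaqMan qRT-PCR against three housekeeping genes after 48 h treatment of HepaRG cells. Exposure ran in duplicate over eight half-log steps topping at 100 uM in 0.5% DMSO vehicle.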

[8] = read-out: Insulin Like Growth Factor 1 (IGF1), IGF1 (gene 3479); experiment: LTEA_HepaRG_IGF1: Life Technologies and Expression Analysis (LTEA) Assay for Insulin Like Growth Factor 1 (IGF1) using HepaRG (AID 2283506)
How it was run: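 Using human HepaRG liver cells, IGF1 transcript induction or suppression is measured 48 h after dosing across eight concentrations capped at 100 uM. Values derive from bidirectional concentration-response fitting with DMSO as baseline.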

[9] = read-out: Intercellular Adhesion Molecule 1 (ICAM1), ICAM1 (gene 3383); experiment: LTEA_HepaRG_ICAM1: Life Technologies and Expression Analysis (LTEA) Assay for Intercellular Adhesion Molecule 1 (ICAM1) using HepaRG (AID 2283507)
How it was run: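 ICAM1 transcript levels measured by qRT-PCR, normalized to three housekeeping genes (ACTB, GAPDH, POLR2A), after 48 h chemical exposure of HepaRG cells. Duplicate eight-point half-log series from 100 uM in 0.5% DMSO; gain or loss fitted against vehicle.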

[10] = read-out: Insulin-like growth factor-binding protein 1 (IGFBP1), IGFBP1 (gene 3484); experiment: LTEA_HepaRG_IGFBP1: Life Technologies and Expression Analysis (LTEA) Assay for Insulin-like growth factor-binding protein 1 (IGFBP1) using HepaRG (AID 2283508)
How it was run: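 Read-out is qRT-PCR transcript level normalized to three housekeeping genes, fitted in both directions against 0.5% DMSO. Differentiated HepaRG cells received eight half-log concentrations (top 100 uM) in duplicate for 48 h in serum-free induction medium.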

[11] = read-out: Interleukin 6 (IL6), IL6 (gene 3569); experiment: LTEA_HepaRG_IL6: Life Technologies and Expression Analysis (LTEA) Assay for Interleukin 6 (IL6) using HepaRG (AID 2283509)
How it was run: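 HepaRG cells exposed in duplicate for 48 h to eight half-log concentrations, top 100 uM, in 0.5% DMSO serum-free induction medium. mRNA measured by qRT-PCR, normalized to ACTB, GAPDH and POLR2A. Bidirectional fit versus DMSO.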

[12] = read-out: Interleukin 6 Receptor (IL6R), IL6R (gene 3570); experiment: LTEA_HepaRG_IL6R: Life Technologies and Expression Analysis (LTEA) Assay for Interleukin 6 Receptor (IL6R) using HepaRG (AID 2283510)
How it was run: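 Concentration-response in human liver HepaRG cells: eight concentrations from 100 uM downward by half-logs, 48 h exposure, 0.5% DMSO vehicle. IL6R mRNA change measured by qRT-PCR and fitted in both directions relative to vehicle.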

[13] = read-out: Potassium channel subfamily K member 1 (KCNK1), KCNK1 (gene 3775); experiment: LTEA_HepaRG_KCNK1: Life Technologies and Expression Analysis (LTEA) Assay for Potassium channel subfamily K member 1 (KCNK1) using HepaRG (AID 2283511)
How it was run: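 Differentiated HepaRG cells, 48 h exposure in serum-free induction medium with 0.5% DMSO; 8 concentrations, half-log from 100 uM, duplicate. KCNK1 mRNA by qRT-PCR, normalized to ACTB, GAPDH, POLR2A; bidirectional fit vs DMSO.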

[14] = read-out: Lipase C (LIPC), LIPC (gene 3990); experiment: LTEA_HepaRG_LIPC: Life Technologies and Expression Analysis (LTEA) Assay for Lipase C (LIPC) using HepaRG (AID 2283514)
How it was run: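 HepaRG cells, 48 h after plating, treated in duplicate for 48 h in serum-free induction medium over 8 half-log concentrations from 100 uM, 0.5% DMSO. LIPC mRNA by TaqMan qRT-PCR normalized to ACTB/GAPDH/POLR2A; bidirectional fit versus DMSO.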

[15] = read-out: Lipoprotein lipase (LPL), LPL (gene 4023); experiment: LTEA_HepaRG_LPL: Life Technologies and Expression Analysis (LTEA) Assay for Lipoprotein lipase (LPL) using HepaRG (AID 2283515)
How it was run: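 Differentiated HepaRG cells, plated 48 h, then exposed 48 h in serum-free induction medium to 8 concentrations (top 100 uM, half-log steps) in 0.5% DMSO, duplicate. LPL mRNA measured by qRT-PCR, normalized to ACTB, GAPDH and POLR2A.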

[16] = read-out: Glutamate-cysteine ligase regulatory (GCLM), GCLM (gene 2730); experiment: LTEA_HepaRG_GCLM: Life Technologies and Expression Analysis (LTEA) Assay for Glutamate-cysteine ligase regulatory (GCLM) using HepaRG (AID 2283500)
How it was run: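 Human liver HepaRG cultures receive test chemicals for 48 hours at up to 100 uM in 0.5% DMSO. GCLM expression is measured by qRT-PCR and analysed for increases or decreases against vehicle.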

[17] = read-out: 3-Hydroxy-3-Methylglutaryl-CoA Synthase 2 (HMGCS2), HMGCS2 (gene 3158); experiment: LTEA_HepaRG_HMGCS2: Life Technologies and Expression Analysis (LTEA) Assay for 3-Hydroxy-3-Methylglutaryl-CoA Synthase 2 (HMGCS2) using HepaRG (AID 2283504)
How it was run: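 Readout is HMGCS2 transcript by qRT-PCR, housekeeping-normalised (ACTB/GAPDH/POLR2A) and fitted bidirectionally against 0.5% DMSO. Differentiated HepaRG cells received chemicals 48 h, duplicate wells, eight half-log concentrations topping at 100 uM.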

[18] = read-out: JUN Transcription Factor, JUN (gene 3725); experiment: LTEA_HepaRG_JUN: Life Technologies and Expression Analysis (LTEA) Assay for JUN Transcription Factor using HepaRG (AID 2283513)
How it was run: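 Human HepaRG liver cells receive test chemicals in 0.5% DMSO for 48 h across an eight-point range topping at 100 uM. Expression changes in JUN are scored in both directions against the DMSO vehicle.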

Measured: outcome

Hypoxia-inducible factor 1-alpha (Homo sapiens), sequence (Q16665 whole entry, looked up): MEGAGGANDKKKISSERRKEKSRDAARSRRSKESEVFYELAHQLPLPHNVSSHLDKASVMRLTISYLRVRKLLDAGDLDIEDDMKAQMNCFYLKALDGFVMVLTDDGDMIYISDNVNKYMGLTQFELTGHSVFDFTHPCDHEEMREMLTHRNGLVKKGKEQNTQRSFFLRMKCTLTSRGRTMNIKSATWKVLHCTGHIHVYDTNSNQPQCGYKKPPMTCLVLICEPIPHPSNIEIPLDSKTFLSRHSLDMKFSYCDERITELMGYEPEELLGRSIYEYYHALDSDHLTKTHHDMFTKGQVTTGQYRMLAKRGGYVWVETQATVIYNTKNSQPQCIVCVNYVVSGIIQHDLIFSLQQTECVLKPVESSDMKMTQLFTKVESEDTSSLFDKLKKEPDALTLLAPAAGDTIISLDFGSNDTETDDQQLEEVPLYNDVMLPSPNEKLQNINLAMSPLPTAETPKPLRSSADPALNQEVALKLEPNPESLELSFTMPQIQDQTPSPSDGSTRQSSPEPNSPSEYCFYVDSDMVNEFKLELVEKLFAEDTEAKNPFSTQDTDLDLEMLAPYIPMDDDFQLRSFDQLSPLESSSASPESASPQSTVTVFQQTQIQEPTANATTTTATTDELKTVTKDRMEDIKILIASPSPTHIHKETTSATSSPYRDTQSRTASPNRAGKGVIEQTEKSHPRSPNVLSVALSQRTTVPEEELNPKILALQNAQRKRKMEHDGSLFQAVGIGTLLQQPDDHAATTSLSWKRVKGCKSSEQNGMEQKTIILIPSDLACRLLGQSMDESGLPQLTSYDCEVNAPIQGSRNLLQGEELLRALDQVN

CCOP(=O)(OCC)Oc1cc(C)nc(C(C)C)n1
not listed: [16] | [17] | [18]
inactive: all other assays above

COP(=O)(OC)C(O)C(Cl)(Cl)Cl (stereo not drawn)
not listed: [1] | [2] | [7]
inactive: all other assays above

CCNc1nc(Cl)nc(NC(C)(C)C#N)n1
not listed: [15] | [16] | [17]
inactive: all other assays above

COc1cc(OC)nc(Sc2cccc(Cl)c2C(=O)O)n1
not listed: [5] | [15] | [16] | [17]
inactive: all other assays above

Source: PubChem BioAssay (EPA / NIEHS)
